Inconclusive results are not listed. Where a call stands in place of a potency, no number is given. Calls of active or inactive are those of the source. Calls come from the whole dose curve; as a rule, active = well fitted activation curve with a large enough effect in the signal ratio in the repeat runs (not every such curve was filed as active); inconclusive = weak or mixed curves, or effect the other way; inactive = no such curve, though single readings can be large or run the other way; the % refers to the signal ratio.

38 compounds from PubChem BioAssay (Tox21) can be followed below.
Potency is the fitted concentration of half-maximal effect.

The experiment can be described thus: qHTS assay for small molecule agonists of the antioxidant response element (ARE) signaling pathway (AID 743202). The conditions noted are these: HepG2 ARE-bla reporter, beta-lactamase FRET, 16 h; series mostly up to 73.3 µM. The essentials: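 Compounds delivered in DMSO to ARE-bla HepG2 cells (2,000 cells/well, pre-incubated 5 h) and left 16 h at 37 C. LiveBLAzer B/G FRET substrate then added for 2 h at RT before fluorescence reading.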
(Quantitative high-throughput screening tests each substance at several concentrations.)
Consider `O=S1(=O)CCCO1`, for which the Potency entry was “inactive”.
With `CCOC(=O)C(C)Oc1ccc(Oc2cnc3cc(Cl)ccc3n2)cc1` (stereo not drawn), the Potency result is “inactive”.
In the case of `COC(=O)CC(=O)OC` it was “inactive”; in that of `C=C[Si](OCCOC)(OCCOC)OCCOC`, “inactive”.
In the case of `CN(C)/N=N/c1nc[nH]c1C(N)=O` it was “inactive”; in that of `c1ccc2c(c1)[nH]c1ccccc12`, “inactive”; in that of `CCCCCCC(C)O` (stereo not drawn), “inactive”.
On to `CCC/C=C/C=O`, for which the Potency result is “inactive”.
Take `CCCCCCCCCCCCO`: the Potency entry was “inactive”.
For `CC(C)[N+](C)(CCOC(=O)C1c2ccccc2Oc2ccccc21)C(C)C`, the Potency entry is “inactive”.
In the case of `C/C=C/C(=O)N(CC)c1ccccc1C` it was “inactive”; in that of `COC(=O)c1ccc(C)cc1`, “inactive”; in that of `CCc1cccc2c3c([nH]c12)C(CC)(CC(=O)O)OCC3` (stereo not drawn), “inactive”.
In the case of `CCCCCCCCCCCCCO` it was “inactive”; in that of `CC(=O)Oc1c(C)c(C)c2c(c1C)CC[C@@](C)(CCC[C@H](C)CCC[C@H](C)CCCC(C)C)O2`, “inactive”.
As to `Cc1ccc(C(C)(C)C)cc1`, the Potency entry was “inactive”.
In the case of `CCO[Si](CCCNC(N)=O)(OCC)OCC` it was “inactive”; in that of `OC[C@H]1O[C@@H]2O[C@H]3[C@H](O)[C@@H](O)[C@@H](O[C@H]4[C@H](O)[C@@H](O)[C@@H](O[C@H]5[C@H](O)[C@@H](O)[C@@H](O[C@H]6[C@H](O)[C@@H](O)[C@@H](O[C@H]7[C@H](O)[C@@H](O)[C@@H](O[C@H]1[C@H](O)[C@H]2O)O[C@@H]7CO)O[C@@H]6CO)O[C@@H]5CO)O[C@@H]4CO)O[C@@H]3CO`, “inactive”; in that of `CC1(C)O[C@@H]2C[C@H]3[C@@H]4C[C@H](F)C5=CC(=O)C=C[C@]5(C)[C@@]4(F)[C@@H](O)C[C@]3(C)[C@]2(C(=O)CO)O1`, “inactive”.
Regarding `CCCCCCCC/C=C\CCCCCCCC(=O)O`, the Potency entry is “inactive”.
Next, `CN(C)C`: “inactive”.
In the case of `CCC(Cc1c(I)cc(I)c(N)c1I)C(=O)O` (stereo not drawn) it was 23.6 µM (active).
Next, `Cc1ccc([N+](=O)[O-])c(C)c1`: “inactive”; `O=C1CCc2ccccc2O1`: “inactive”; `[Na+]`: “inactive”.
As for `C1COCCN1`, the Potency result is “inactive”.
Take `Nc1cc(Cl)c(N)c(Cl)c1`: the Potency is 27.3 µM (active).
Take `CC(C)(C)c1cccc(C(C)(C)C)c1O`: the Potency entry was “inactive”.
In the case of `C=CCNCC=C` it was “inactive”; in that of `FC(F)(F)C(Cl)Br` (stereo not drawn), “inactive”; in that of `CCCCCC1C(=O)CCC1CC(=O)OC` (stereo not drawn), “inactive”.
On to `NCCOCCO`, for which the Potency entry was “inactive”.
Next, `CNC[C@H](O)c1ccc(O)c(O)c1`: “inactive”.
In the case of `NCCS(=O)(=O)O`, the Potency entry was “inactive”.
Consider `Cc1ccc(S(=O)(=O)O)cc1C`, for which the Potency result is “inactive”.
As to `CC1(C)C(C=C(Cl)Cl)C1C(=O)OCc1cccc(Oc2ccccc2)c1` (stereo not drawn), the Potency entry was “inactive”.
In the case of `Cc1ccc(N)c([N+](=O)[O-])c1` it was “inactive”; in that of `O=C(O)c1cc(=O)[nH]c(=O)[nH]1`, “inactive”.
